High-throughput results from PubChem BioAssay.
A selection: hits, their analogues and other compounds. The true share with any hit is near 19%.
TDP1 cell noCPT: qHTS for Inhibitors of human tyrosyl-DNA phosphodiesterase 1 (TDP1): qHTS in cells in absence of CPT; DT40 Tdp1-/- hTDP1 cells, no CPT, ATP luminescence, 48 h; Potency, µM (highest dose often 46.2 µM), for the others: at the highest dose activity change, negative = growth inhibition, most hits filed as inhibitors; hit rate 15% among 420,000; AID 686978, 2013; further: potency means the concentration at half of the fitted maximal effect; on the % scale 0 is the no-effect control and ±100 the full control effect; nearly all actives have a fitted effect of over 55% in size
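Seeded 400 DT40-hTDP1 cells/well (vehicle DMSO, no 20 nM CPT); pinned compounds; ≥48 hr at 37 °C; CellTiter-Glo luminescence as viability measure.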
HepG2 tox: HepG2 cytotoxicity, counter-screen for TGF-b inhibitors | hit rate 0.76% among 410,000 | HepG2 CAGA-GFP viability, ATP luminescence, 18 h | Potency, µM (highest dose often 46.1 µM), inactives show top-dose activity change, negative = cytotoxicity, usual class: cytotoxic; further: potency means the concentration at half of the fitted maximal effect
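HepG2 CAGA-GFP cells (1000/well, DMEM with 1% FBS) received compound, then TGF-beta at 500 pg/mL final, and were incubated 18 hours at 37 degrees C. Viability was read by CellTiter-Glo luminescence. Media-only wells were set as complete cell-killing and DMSO as no toxicity.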
DT40 TDP1 CPT: growth inhibition of DT40 Tdp1-/-;hTDP1 cells with camptothecin (screen for TDP1 inhibitors). hit rate 12% among 420,000. AID 686979. chicken DT40 Tdp1-/-;hTDP1 cells + 20 nM CPT, ATP luminescence, 48 h. Potency, µM (series often up to 46.2 µM), without a hit: at the top dose activity change, negative = growth inhibition, most hits filed as inhibitors; further: potency means the concentration at half of the fitted maximal effect; on the % scale 0 is the no-effect control and ±100 the full control effect; nearly all actives have a fitted effect of over 55% in size
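Chicken DT40 Tdp1-/- cells stably complemented with human TDP1 were seeded at 400 cells/well in medium containing 20 nM camptothecin, exposed to pin-transferred compounds, and grown at 37 °C for at least 48 hr. Viability was read as ATP luminescence.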
TGFb inhibitor: blocks TGF-b signaling; Potency, µM (titrated, usually from 46.1 µM), for the others: top-dose activity, negative = inhibition, most hits filed as inhibitors; hit rate 1.2% among 410,000; HepG2 CAGA-GFP TGF-b/SMAD3 reporter, GFP fluorescence, 18 h; TGF-beta stimulated, 500 pg/mL final; further: potency means the concentration at half of the fitted maximal effect; on the % scale 0 is the no-effect control and ±100 the full control effect; nearly all actives have a fitted effect of over 65% in size
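HEPG2 CAGA-GFP, 1000 cells/well; 2 h settle, 37 C; cpd via pin tool; TGF-b 500 pg/mL final; 18 h, 37 C; GFP imaging ex488/em500-530; %Activity normalised to -TGF-b and +DMSO controls; CRC fit, curve class.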
ASM inhibitor: human S-ASM enzyme inhibition | placental ASM, HMU-PC fluorogenic substrate, 60 min | Potency, µM (top dose mostly 57.5 µM), for the others: at the top dose activity change, negative = inhibition, hits mostly inhibitors | hit rate 0.006% among 340,000 | AID 504937; further: potency means the concentration at half of the fitted maximal effect
Target sequence (P17405 47-631 limits assumed): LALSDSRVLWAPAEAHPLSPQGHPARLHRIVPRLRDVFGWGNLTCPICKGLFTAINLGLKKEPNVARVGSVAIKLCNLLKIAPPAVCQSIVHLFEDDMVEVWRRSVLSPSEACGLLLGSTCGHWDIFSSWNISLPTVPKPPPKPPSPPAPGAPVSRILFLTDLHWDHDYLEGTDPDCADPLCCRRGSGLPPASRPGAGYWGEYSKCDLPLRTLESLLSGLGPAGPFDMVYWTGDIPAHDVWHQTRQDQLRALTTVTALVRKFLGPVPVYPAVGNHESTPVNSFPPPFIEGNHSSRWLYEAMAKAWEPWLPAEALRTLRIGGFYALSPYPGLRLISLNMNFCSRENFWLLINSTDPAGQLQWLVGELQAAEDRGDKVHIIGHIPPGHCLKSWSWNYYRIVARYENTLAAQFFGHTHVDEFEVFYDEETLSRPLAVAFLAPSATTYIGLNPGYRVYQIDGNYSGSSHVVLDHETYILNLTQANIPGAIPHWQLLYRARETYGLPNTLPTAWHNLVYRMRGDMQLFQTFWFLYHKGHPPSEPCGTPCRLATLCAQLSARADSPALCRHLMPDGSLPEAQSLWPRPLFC
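Human placenta-derived ASM preincubated with compound 10 min at room temperature, then reacted with 9 uM (final) fluorogenic HMU-PC substrate for 60 min at 37 C. Stop solution raises pH to 10; fluorescence read at Ex 386/Em 447 nm.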
IL-1B inflam inh: blocks inflammasome-driven IL-1 beta release; hit rate 4.7% among 360,000; AID 743279; activity change, % at 57.5 µM; THP-1 LPS/ATP IL-1B secretion, AlphaLISA, 16 h; hits give low values; in the data active means activity change below about -50%; inconclusive means mostly about -30% to -49%; further: on the % scale 0 is the no-effect control and ±100 the full control effect
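THP-1 cells pretreated 1 hr with compounds (up to 57.5 uM final), then stimulated with LPS (250 ng/mL final) plus ATP (1.25 mM final); secreted IL-1B measured by AlphaLISA after 16 hr, decreased signal indicating inhibition.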
Starred values were filed as active, the others as inactive; ? = inconclusive; · = no result given. Unless noted, the call rests on the fitted dose curve; in most records, active means well fitted curve in the direction sought with a large enough effect; inconclusive means small, poorly fitted or top-dose-only effect, or another doubt; inactive means no such curve, though single readings can be large; an effect the other way counts as inactive or inconclusive.

SMILES | TDP1 cell noCPT | HepG2 tox | DT40 TDP1 CPT | TGFb inhibitor | ASM inhibitor | IL-1B inflam inh
COc1ccc(NC(=O)Cn2ccn(Cc3ccccc3)c(=O)c2=O)cc1Cl | 31% | -9% | -18% | -1% | · | ·
CO[C@H]1C[C@@H]2CC[C@@H](C)[C@@](O)(O2)C(=O)C(=O)N2CCCC[C@H]2C(=O)O[C@H]([C@H](C)C[C@@H]2CC[C@@H](O)[C@H](OC)C2)CC(=O)[C@H](C)/C=C(\C)[C@@H](O)[C@@H](OC)C(=O)[C@H](C)C[C@H](C)/C=C/C=C/C=C/1C | ? | -47% | 4.5µM* | ? | · | ·
Cn1c(=O)[nH]c(=O)c2c1nc(NCc1ccco1)n2Cc1ccccc1Cl | 9% | 1% | 2% | 4% | 4% | -10
COc1ccc(C(=O)CC2(O)C(=O)N(CCc3ccccc3)c3ccc(Br)cc32)cc1OC (stereo unspecified) | ? | -14% | 16µM* | ? | · | ·
CC(C)(C)NC(=O)CN(C(=O)Cn1nnc(-c2ccc(Cl)cc2)n1)C1CCN(Cc2ccccc2)CC1 | 21µM* | 18µM* | ? | 16µM* | -1% | -82*
CCn1cc(C(=O)NCc2ccco2)c(=O)c2cc(S(=O)(=O)N3CCC(C)CC3)ccc21 | ? | -49% | ? | ? | -16% | -2
Cc1cc(Cl)cc(Cl)c1OCC(=O)NCc1ccco1 | 18µM* | -9% | ? | -26% | -2% | ?
COc1ccc(N(Cc2cc3ccccc3[nH]c2=O)C(=O)C2CCCO2)cc1 (stereo unspecified) | 2% | 11% | 1% | -2% | 1% | 1
CN(C)c1ncnc2c1ncn2[C@H]1CN(CCN2CCOCC2)C[C@@H](CO)O1 | -7% | -2% | 3% | -3% | · | -9
O=C(Nc1ccc(-c2csc(Nc3ccccc3)n2)cc1)c1ccccc1 | 21µM* | -40% | 26µM* | -18% | -7% | 35
COc1cccc(C2CC(c3ccc(C)cc3)=NN2C(=O)c2ccccc2F)c1OC (stereo unspecified) | ? | -64% | ? | ? | -25% | -18
O=c1c(=Nc2ccccc2O)c(=O)c2ccccc12 | 12µM* | -10% | 7.3µM* | 1% | 2% | -16
Cc1ccccc1C(=O)n1nc(-c2cccnc2)nc1NCc1ccc(F)cc1 | ? | -30% | ? | 0% | · | ·
CCc1c(C)nc(SCc2nc(-c3ccccc3C)no2)[nH]c1=O | ? | -14% | ? | 2% | · | ·
COc1ccc(NC(=O)Cn2c(=O)oc3cc(S(=O)(=O)N4CCCC4)ccc32)c(OC)c1 | ? | 0% | ? | 3% | -2% | 11
Cc1ncc([N+](=O)[O-])n1Cc1ccc(Br)cc1 | -17% | 1% | 0% | 1% | 2% | 19
COc1ccc(C(=O)CC(=O)C(=O)Nc2ccc(C)c(C)c2)cc1 | 21µM* | -6% | 21µM* | -1% | 6% | 3
O=C(NCC(c1ccc2c(c1)OCO2)N1CCN(c2ccccc2)CC1)c1ccccc1F (stereo unspecified) | 12µM* | 2% | 7.3µM* | -2% | · | ·
CCN(c1ccccc1)S(=O)(=O)c1ccc(C(=O)N(CCCN(C)C)c2nc3cc4c(cc3s2)OCO4)cc1 | ? | -108% | 18µM* | 22µM* | -7% | -57*
CC(=O)Nc1ccc(CNc2nc(NC(C)C)nc3cc(-c4ccccc4)sc23)cc1 | 4.1µM* | -113% | 3.7µM* | ? | · | -114*
COc1ccc(N2CCN(C(=O)c3ccc(-n4nc(C)cc4C)cc3)CC2)cc1 | ? | 0% | ? | -18% | -1% | 13
Cc1ccc(C)c(S(=O)(=O)c2nnn3c2nc(NCc2ccc4c(c2)OCO4)c2sccc23)c1 | ? | -1% | 18µM* | 7% | · | ·
Cc1ccccc1Cn1cc(CCC(=O)NCc2cccc(Br)c2)c2ccccc21 | ? | -36% | ? | -24% | · | ·
c1c2c(cc3sc(N4CCOCC4)nc13)OCCO2 | 18µM* | -58% | ? | 0% | -3% | -13
C[C@@H]1CCCCO[C@H](CN(C)S(=O)(=O)c2cccs2)[C@H](C)CN([C@@H](C)CO)C(=O)c2cc(NC(=O)NC3CCCCC3)ccc2O1 | 12µM* | 1% | 18µM* | 16% | · | -16
SMILES | TDP1 cell noCPT | HepG2 tox | DT40 TDP1 CPT | TGFb inhibitor | ASM inhibitor | IL-1B inflam inh
COCCN(C(=O)COC(=O)C12CC3CC(CC(O)(C3)C1)C2)c1c(N)n(Cc2ccccc2)c(=O)[nH]c1=O | -3% | 11% | 3% | 11% | · | 2
Cc1ccc(Cl)cc1-c1cc(C(=O)N2CCc3ccccc3C2)[nH]n1 | ? | -31% | 16µM* | ? | · | ?
CN(C(=O)c1ccc(NC(=O)Cc2ccc([N+](=O)[O-])cc2)cc1)C1CCCC1 | ? | 4% | 13µM* | ? | -8% | -22
COCCN(C(=O)CSc1nnc(-c2ccc(C(C)(C)C)cc2)n1N)c1c(N)n(CC(C)C)c(=O)[nH]c1=O | -1% | -8% | 3% | 3% | 7% | -1
Cc1ccc(N2C(=O)c3cccc4cccc(c34)C2=O)cc1 | -1% | -15% | -3% | -17% | 10% | 7
Cc1ccc(NC(=O)Cn2nc(C(=O)O)c3ccccc3c2=O)c([N+](=O)[O-])c1 | -9% | 2% | -11% | -3% | -2% | 16
N#CC(=C(O)COC(=O)Cc1c[nH]c2ccccc12)c1nc2ccccc2[nH]1 | ? | -2% | 2% | 12% | -10% | 40
O=C(/C=C/c1ccc(-c2cccc([N+](=O)[O-])c2)o1)N1CCOCC1 | 18µM* | 15% | 16µM* | -1% | -6% | -1
CCCCNC(=O)c1nc(-c2cccs2)oc1-c1ccc(Cl)cc1 | 15µM* | · | ? | · | · | -5
